# Where “and” joins values, the source holds several entries; their conditions need not be identical. Identical values can stand only once. Inconclusive results are not listed. Where a call stands in place of a potency, no number is given. Calls of active or inactive are those of the source. Unless noted, calls follow the shape of the dose curve; as a rule, active = well fitted curve in the direction sought with a large enough effect in the repeat runs; inconclusive = weak or mixed curves; inactive = no such curve, though single readings can be large; an effect the other way counts as inactive or inconclusive.
# Experiments:
# [1] = qHTS assay to identify small molecule antagonists of the thyroid receptor (TR) signaling pathway - cell viability counter screen (AID 743064); also: nearly all actives have a fitted effect of over 50% in size; also: potency is read from the fitted curve at half-maximal effect
# How it was run: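 CellTiter-Fluor readout, 30 min at 37 °C/5% CO2, following 23.5 h incubation of GH3.TRE-Luc cells with test compound and 1 nM T3 (final).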
# [2] = qHTS assay to identify small molecule antagonists of the thyroid receptor (TR) signaling pathway (AID 743065); also: nearly all actives have a fitted effect of over 55% in size; also: potency is read from the fitted curve at half-maximal effect
# How it was run: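 Antagonism measured as loss of luciferase signal in GH3 cells stably carrying a TRE-luciferase reporter, co-treated with compound and T3 (1 nM final) for 23.5 h at 37 C. Viability was read in the same well by CellTiter-Fluor.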
# [3] = test system: thyroid hormone receptor (rat, GH3 cells); experiment: qHTS assay to identify small molecule agonists of the thyroid receptor (TR) signaling pathway (AID 743066; calls by dose curve)
# [4] = qHTS assay to identify small molecule antagonists of the estrogen receptor alpha (ER-alpha) signaling pathway - cell viability counter screen (AID 743074; calls by dose curve;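 also: HEK293 cells carrying ER-alpha-UAS-bla reporter stimulated with 17beta-estradiol; nearly all actives have a fitted effect of over 45% in size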)
# [5] = biological target: Estrogen receptor (Homo sapiens) (UniProt P03372); experiment: qHTS assay to identify small molecule agonists of the estrogen receptor alpha (ER-alpha) signaling pathway (AID 743075; calls by dose curve;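 also: HEK293 GripTite cells with ER-alpha and UAS-driven beta-lactamase reporter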)
# [6] = qHTS assay to identify small molecule antagonists of the estrogen receptor alpha (ER-alpha) signaling pathway using the BG1 cell line - cell viability counter screen (AID 743081);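 also: compound given together with 17beta-estradiol as the ER stimulus; nearly all actives have a fitted effect of over 45% in size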
# Aromatase (Homo sapiens) = Aromatase (Homo sapiens) (UniProt P11511); experiment: qHTS assay to identify aromatase inhibitors (AID 743083); also: nearly all actives have a fitted effect of over 55% in size
# [7] = qHTS assay to identify aromatase inhibitors - cell viability counter screen (AID 743084);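 also: cells stimulated with testosterone during compound exposure; nearly all actives have a fitted effect of over 55% in size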
# [8] = qHTS assay to identify small molecule that activate the aryl hydrocarbon receptor (AhR) signaling pathway - cell viability counter screen (AID 743086);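 also: HepG2 liver cells carrying the AhR DRE luciferase reporter; nearly all actives have a fitted effect of over 45% in size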
# How it was run: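 Cytotoxicity counter screen: CellTiter-Fluor signal (30 min, 37 C) in 4000 HepG2 cells/well carrying the DRE-luciferase reporter, following 24 h compound exposure at 37 C.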
# [9] = biological target: Peroxisome proliferator-activated receptor gamma (Homo sapiens) (UniProt P37231); experiment: qHTS assay to identify small molecule agonists of the peroxisome proliferator-activated receptor gamma (PPARg) signaling pathway (AID 743094; active = well fitted activation curve with a large enough effect in the signal ratio in the repeat runs, not every such curve was filed as active; the % refers to the signal ratio)
# How it was run: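 Reporter activation was scored by fluorescence of cleaved LiveBLAzer B/G substrate (1 h, room temperature) in PPARg-bla HEK293H cells previously treated 17 h at 37C with DMSO-dissolved compounds.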
# [10] = qHTS assay to identify small molecule antagonists of the peroxisome proliferator-activated receptor gamma (PPARg) signaling pathway - cell viability counter screen (AID 743194); also: nearly all actives have a fitted effect of over 55% in size
# How it was run: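 Viability was measured as CellTiter-Glo luminescence in GeneBLAzer PPARg UAS-bla HEK293H cells. These cells had been exposed 17 h at 37 C to compounds together with rosiglitazone at 50 nM final, with the beta-lactamase readout taken in the same wells.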
# [11] = qHTS assay for small molecule agonists of the antioxidant response element (ARE) signaling pathway (AID 743202; active = well fitted activation curve with a large enough effect in the signal ratio in the repeat runs, not every such curve was filed as active; the % refers to the signal ratio)
# How it was run: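 Beta-lactamase reporter activity, read as fluorescence intensity, reflects ARE/Nrf2 pathway induction in HepG2 cells after 16 h compound exposure at 37 C; substrate loading was 2 h at room temperature.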
# [12] = qHTS assay for small molecule agonists of the antioxidant response element (ARE) signaling pathway - cell viability counter screen (AID 743203; calls by dose curve; also: nearly all actives have a fitted effect of over 55% in size; also: potency is read from the fitted curve at half-maximal effect)
# How it was run: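 Viability counter screen: stably transfected ARE-bla HepG2 line, 16 hrs compound exposure at 37C/5% CO2, ATP-based CellTiter-Glo luminescence measured in the reporter wells.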
# [13] = qHTS assay for small molecule activators of the heat shock response signaling pathway (AID 743210; active = well fitted activation curve with a large enough effect in the signal ratio in the repeat runs, with a control signal flat, not every such curve was filed as active; the % refers to the signal ratio;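 also: HeLa cells with beta-lactamase reporter driven by heat shock elements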)
# How it was run: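 Fluorescence from a cleaved B/G FRET substrate (2.5 h, room temp) reports HSE-driven beta-lactamase in HeLa cells treated 5 h at 37 C with DMSO-dissolved compounds.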
# [14] = biological target: Peroxisome proliferator-activated receptor gamma (Homo sapiens) (UniProt P37231); experiment: qHTS assay to identify small molecule antagonists of the peroxisome proliferator-activated receptor gamma (PPARg) signaling pathway (AID 743191; calls by dose curve; also: nearly all actives have a fitted effect of over 30% in size; also: potency is read from the fitted curve at half-maximal effect)
# How it was run: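 Beta-lactamase reporter under UAS control in HEK293H PPARg-bla cells; compound treatment 17 h at 37C. Read-out: fluorescence intensity after 1 h room-temperature incubation with LiveBLAzer B/G FRET substrate.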
# [15] = qHTS assay for small molecule activators of the heat shock response signaling pathway - cell viability counter screen (AID 743209); also: nearly all actives have a fitted effect of over 50% in size; also: potency is read from the fitted curve at half-maximal effect
# How it was run: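 Viability of HSE-bla HeLa cells is measured with CellTiter-Glo in the wells already used for the reporter read. Compound exposure lasts 5 h at 37 C, and luminescence is read after 30 min at room temperature.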
# [16] = biological target: Aryl hydrocarbon receptor (Homo sapiens) (UniProt P35869); experiment: qHTS assay to identify small molecule that activate the aryl hydrocarbon receptor (AhR) signaling pathway (AID 743085);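 also: HG2L7.5c1 human HepG2 liver cells with stably integrated DRE-driven firefly reporter; nearly all actives have a fitted effect of over 15% in size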
# How it was run: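 Stably transfected human liver carcinoma cells (HG2L7.5c1; 20 DRE-firefly luciferase) were incubated 5 h, dosed, and kept 24 h at 37C. Agonism was scored from increased luciferase luminescence.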
# [17] = biological target: Estrogen receptor (Homo sapiens) (UniProt P03372); experiment: qHTS assay to identify small molecule agonists of the estrogen receptor alpha (ER-alpha) signaling pathway using the BG1 cell line (AID 743079); conditions: BG1Luc4E2 cells, ERE-luciferase agonist, 22 h; activation: at 70.3 µM (top of the series); also: potency is read from the fitted curve at half-maximal effect; nearly all actives have a fitted effect of over 20% in size
# [18] = qHTS assay to identify small molecule antagonists of the estrogen receptor alpha (ER-alpha) signaling pathway using the BG1 cell line (AID 743080; calls by dose curve;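 also: BG1 cells stimulated with 17beta-estradiol alongside compound; potency is read from the fitted curve at half-maximal effect; nearly all actives have a fitted effect of over 25% in size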)
# How it was run: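 BG1Luc4E2, endogenous ER-alpha, 4xERE-luc; 5 d charcoal-stripped FBS, phenol red free; 24 h plating; cpd + 17beta-estradiol 21.5 h, 37 C/5% CO2; CellTiter-Fluor viability 30 min, then ONE-Glo luciferase 30 min RT.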
# Sequence of Estrogen receptor (Homo sapiens) (P03372 whole entry, looked up): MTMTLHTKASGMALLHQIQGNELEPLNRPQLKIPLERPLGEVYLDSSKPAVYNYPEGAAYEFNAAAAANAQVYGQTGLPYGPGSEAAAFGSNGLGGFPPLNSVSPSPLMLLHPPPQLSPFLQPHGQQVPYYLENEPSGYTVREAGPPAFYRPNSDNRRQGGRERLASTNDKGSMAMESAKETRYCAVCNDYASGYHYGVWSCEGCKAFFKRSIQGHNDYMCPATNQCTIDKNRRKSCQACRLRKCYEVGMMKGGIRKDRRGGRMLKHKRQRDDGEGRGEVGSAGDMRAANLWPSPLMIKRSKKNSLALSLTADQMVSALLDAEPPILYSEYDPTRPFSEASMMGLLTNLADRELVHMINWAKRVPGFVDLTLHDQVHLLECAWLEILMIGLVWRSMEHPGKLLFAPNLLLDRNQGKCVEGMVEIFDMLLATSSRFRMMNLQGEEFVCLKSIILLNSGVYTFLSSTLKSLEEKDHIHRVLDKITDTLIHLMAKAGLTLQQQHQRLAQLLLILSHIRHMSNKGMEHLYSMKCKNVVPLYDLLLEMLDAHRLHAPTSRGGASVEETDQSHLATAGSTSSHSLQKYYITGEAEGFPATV
# Sequence of Aryl hydrocarbon receptor (Homo sapiens) (P35869 whole entry, looked up): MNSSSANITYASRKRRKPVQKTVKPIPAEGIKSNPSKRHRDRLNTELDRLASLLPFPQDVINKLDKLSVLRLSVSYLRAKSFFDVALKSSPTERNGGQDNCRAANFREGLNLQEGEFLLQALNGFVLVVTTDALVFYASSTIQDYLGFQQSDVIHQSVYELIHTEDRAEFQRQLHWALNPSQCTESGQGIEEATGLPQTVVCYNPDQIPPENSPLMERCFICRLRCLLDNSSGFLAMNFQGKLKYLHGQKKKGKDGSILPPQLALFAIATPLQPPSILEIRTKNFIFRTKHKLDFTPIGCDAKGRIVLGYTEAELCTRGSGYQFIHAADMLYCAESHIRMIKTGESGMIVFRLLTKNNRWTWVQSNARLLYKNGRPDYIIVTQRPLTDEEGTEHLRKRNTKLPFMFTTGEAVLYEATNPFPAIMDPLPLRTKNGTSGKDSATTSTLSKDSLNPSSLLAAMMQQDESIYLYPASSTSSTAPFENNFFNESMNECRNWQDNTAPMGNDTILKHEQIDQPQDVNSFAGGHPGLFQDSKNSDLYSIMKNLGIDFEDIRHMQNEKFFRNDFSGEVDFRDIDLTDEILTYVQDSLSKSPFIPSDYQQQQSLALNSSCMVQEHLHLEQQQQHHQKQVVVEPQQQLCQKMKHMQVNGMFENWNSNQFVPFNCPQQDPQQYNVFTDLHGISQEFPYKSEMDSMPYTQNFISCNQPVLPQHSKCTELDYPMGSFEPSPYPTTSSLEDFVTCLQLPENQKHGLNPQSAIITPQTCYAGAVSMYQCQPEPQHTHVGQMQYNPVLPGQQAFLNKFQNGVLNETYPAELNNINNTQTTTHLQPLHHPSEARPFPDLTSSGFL
# Sequence of Peroxisome proliferator-activated receptor gamma (Homo sapiens) (P37231 whole entry, looked up): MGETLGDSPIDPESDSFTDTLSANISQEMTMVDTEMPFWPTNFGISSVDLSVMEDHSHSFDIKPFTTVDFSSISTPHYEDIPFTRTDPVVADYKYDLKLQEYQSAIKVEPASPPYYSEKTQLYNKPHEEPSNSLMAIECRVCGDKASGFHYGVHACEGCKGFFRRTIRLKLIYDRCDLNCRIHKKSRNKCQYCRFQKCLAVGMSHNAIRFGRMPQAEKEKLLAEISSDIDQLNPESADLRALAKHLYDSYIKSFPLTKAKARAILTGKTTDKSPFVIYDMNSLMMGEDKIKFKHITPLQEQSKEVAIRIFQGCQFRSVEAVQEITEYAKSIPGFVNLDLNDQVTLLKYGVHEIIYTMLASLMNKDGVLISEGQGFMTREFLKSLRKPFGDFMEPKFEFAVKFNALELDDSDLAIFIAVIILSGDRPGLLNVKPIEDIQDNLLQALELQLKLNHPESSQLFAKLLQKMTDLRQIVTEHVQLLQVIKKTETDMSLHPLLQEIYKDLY
# Sequence of Aromatase (Homo sapiens) (P11511 whole entry, looked up): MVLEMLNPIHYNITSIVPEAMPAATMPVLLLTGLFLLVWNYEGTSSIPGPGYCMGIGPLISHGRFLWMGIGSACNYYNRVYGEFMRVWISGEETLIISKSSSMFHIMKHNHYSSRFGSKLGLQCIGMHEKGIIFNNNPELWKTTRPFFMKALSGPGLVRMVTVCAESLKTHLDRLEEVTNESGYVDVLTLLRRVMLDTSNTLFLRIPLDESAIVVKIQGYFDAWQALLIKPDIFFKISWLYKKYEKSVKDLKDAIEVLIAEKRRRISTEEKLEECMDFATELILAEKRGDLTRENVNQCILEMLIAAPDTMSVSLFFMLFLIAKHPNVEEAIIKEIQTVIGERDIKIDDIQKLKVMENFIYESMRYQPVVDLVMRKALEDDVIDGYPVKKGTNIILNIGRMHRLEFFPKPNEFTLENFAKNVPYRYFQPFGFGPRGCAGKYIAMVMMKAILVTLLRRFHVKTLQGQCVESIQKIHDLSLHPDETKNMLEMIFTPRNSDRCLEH
SMILES,Potency [1],Potency [2],outcome [3],Potency [4],Potency [5],Potency [6],Potency (Aromatase (Homo sapiens)),Potency [7],Potency [8],Potency [9],Potency [10],Potency [11],Potency [12],Potency [13],Potency [14],Potency [15],Potency [16],Potency [17],Potency [18]
CCCC(=O)O[C@]1(C(=O)COC(=O)CC)CC[C@H]2[C@@H]3CCC4=CC(=O)CC[C@]4(C)[C@H]3[C@@H](O)C[C@@]21C,inactive,inactive,inactive,inactive,inactive,inactive,inactive,inactive,inactive,inactive,inactive,inactive,inactive,inactive,–,–,–,–,–
Fc1c(F)c(F)c(Br)c(F)c1F,inactive,inactive,inactive,inactive,–,inactive,–,inactive,inactive,inactive,inactive,–,inactive,inactive,inactive,inactive,–,–,–
C[N+](C)(C)CCOC(N)=O,inactive,inactive,inactive,inactive,–,inactive,inactive,inactive,inactive,–,inactive,inactive,inactive,inactive,–,inactive,inactive,–,–
CC1(C)C(=O)N(Br)C(=O)N1Cl,inactive,inactive,inactive,inactive,–,inactive,inactive,inactive,–,–,inactive,–,inactive,inactive,inactive,inactive,inactive,–,–
C[Si]1(C)O[Si](C)(C)O[Si](C)(C)O1,inactive,inactive,inactive,–,–,inactive,inactive,inactive,inactive,inactive,inactive,–,inactive,inactive,inactive,inactive,inactive,–,–
CC(=N\O)/C(C)=N/O,inactive,inactive,inactive,inactive,–,inactive,inactive,inactive,–,inactive,inactive,–,inactive,inactive,inactive,inactive,inactive,–,–
Cc1ccc(/C=N/n2c(-c3ccccc3)csc2=S)cc1,inactive,23.7 µM (active),inactive,–,–,inactive,–,inactive,inactive,–,inactive,–,–,–,13.3 µM (active),–,–,–,–
COCc1c(C(C)C)nc(C(C)C)c(/C=C/[C@@H](O)C[C@@H](O)CC(=O)O)c1-c1ccc(F)cc1,inactive,11.9 µM (active),inactive,inactive,–,inactive,–,inactive,inactive,–,–,–,inactive,inactive,–,inactive,–,11.9 µM (active),–
C=CC(=C)CCCC(C)(C)OC(C)=O,inactive,inactive,inactive,inactive,–,inactive,inactive,inactive,inactive,inactive,inactive,inactive,inactive,inactive,inactive,inactive,inactive,–,–
COCCOC,inactive,inactive,inactive,inactive,–,inactive,–,–,inactive,–,inactive,inactive,inactive,inactive,–,–,–,–,–
Cc1cnc(C)c(C)n1,inactive,inactive,inactive,inactive,–,inactive,inactive,inactive,inactive,inactive,–,inactive,inactive,inactive,inactive,inactive,–,–,–
O=C(CCCCCCCCC#CI)Oc1ccccc1,inactive,13.3 µM (active),inactive,–,–,inactive,inactive,inactive,inactive,inactive,–,inactive,inactive,inactive,–,inactive,inactive,–,–
CC1C2CC(CC2C2CCCC(O)C2)C1(C)C (stereo not drawn),inactive,inactive,inactive,inactive,–,inactive,–,–,inactive,–,inactive,–,61.1 µM (active),–,–,49 µM (active),inactive,–,–
CN1CCN(CCCN2c3ccccc3Sc3ccc(S(=O)(=O)N(C)C)cc32)CC1,14.3 µM (active),11.4 µM (active),inactive,inactive,–,inactive,inactive,inactive,inactive,–,–,–,26.6 µM (active),inactive,–,–,inactive,–,–
O=C(CCCCCCC(=O)Nc1ccccc1)NO,3.35 µM (active) and 2.11 µM (active),2.11 µM (active) and 2.66 µM (active),inactive,inactive,inactive,inactive,–,–,inactive,–,–,–,–,inactive,–,inactive,inactive,–,5.96 µM (active) and 4.22 µM (active)
CC(C)(C)C(=O)O,inactive,inactive,inactive,inactive,–,inactive,inactive,inactive,inactive,inactive,–,–,inactive,inactive,inactive,–,–,–,–
